Data reported in PubChem BioAssay (Tox21).
Records with an inconclusive call do not appear. A call without a number means that no potency is given here. Unmarked numbers belong to inactive results. Calls of active or inactive are those of the source. Calls come from the whole dose curve; as a rule, active = well fitted activation curve with a large enough effect in the signal ratio in the repeat runs (not every such curve was filed as active); inconclusive = weak or mixed curves; inactive = flat fitted curve, though single readings scatter; the % refers to the signal ratio.

Assay: p53 small molecule agonists, cell-based qHTS assay (AID 1963582)
Settings: HCT-116 p53RE-bla reporter, beta-lactamase FRET ratio, 16 h; series mostly up to 66 µM; activation: at the top concentration
Excerpt: National Center for Advancing Translational Sciences [NCATS]
Division of Preclinical Innovation [DPI]
U.S. Environmental Protection Agency [EPA]
National Institutes of Environmental Health Sciences [NIEHS]
National Toxicology Program [NTP]
U.S. Food and Drug Administration [FDA]
p53, a tumor suppressor protein, is activated following cellular insult, including DNA damage and other cellular stresses. The activation of p53 regulates cell fate by inducing DNA repair, cell cycle arrest, apoptosis, or cellular senescence. The activation of p53, therefore, is a good indicator of DNA damage and other cellular stresses. […] The activation of the reporter gene under culture conditions can be detected by fluorescence intensity. This cell line was used to screen the Tox21 10K compound library in a 1536-well plate format and to identify agonists that activate the p53 signaling pathway.
Tox21 Assay Protocol Summary:
The p53RE-bla cells were dispensed at 4,000 cells/5 ul/well in 1536-well black wall/clear bottom plates using a Multidrop dispenser. After the assay plates were incubated at a 37 C/5% CO2 incubator for 5 hours, 23 nL of compounds dissolved in DMSO, positive controls or DMSO only was transferred to the assay plate by a pin tool. The plates were incubated at 37 C for 16 hours. After 1 uL of LiveBLAzerTM B/G FRET substrate was added using a Flying Reagent Dispenser, the plates were incubated at room temperature for 2 hours, and fluorescence intensity was measured by an Envision plate reader.

Row | Structure (SMILES) | Potency | activation
1 | Cc1nnc(NS(=O)(=O)c2ccc(N)cc2)s1 | inactive | 
2 | c1cc(-c2ccncc2)ccn1 | inactive | 
3 | C=C(C)C(=O)OCCC[Si](OC)(OC)OC | inactive | 
4 | Cc1ncc(CO)c(CO)c1O | inactive | 
5 | O=c1cc[nH]c(=O)[nH]1 | inactive | 
6 | COC(=O)c1cccc(C(=O)OC)c1 | inactive | 
7 | CC(C)OB(OC(C)C)OC(C)C | inactive | 
8 | Cc1cccc(O)c1 | inactive | 
9 | O=C1OC(c2ccc(O)cc2)(c2ccc(O)cc2)c2ccccc21 |  | -2.12% [at 30.3 µM]
10 | CCOC(=O)CC(=O)OCC | inactive | 
11 | OC(Cn1cncn1)(Cn1cncn1)c1ccc(F)cc1F | inactive | 
12 | CCCCOCCOC(=O)c1ccccc1C(=O)OCCOCCCC | inactive | 
13 | Cc1ccc2ncccc2c1 | inactive | 
14 | COC(=O)c1ccc(C=O)cc1 |  | 0.646%
15 | O=C=Nc1ccc(Cc2ccc(N=C=O)cc2)cc1 | inactive | 
16 | Brc1cc(Oc2cc(Br)c(Br)c(Br)c2Br)c(Br)c(Br)c1Br |  | -1.28% [at 30.3 µM]
17 | COC(=O)CCCCC(=O)OC | inactive | 
18 | NCCOCCO | inactive | 
19 | C=C(CC(=O)O)C(=O)O | inactive | 
20 | Nc1nc2ccccc2[nH]1 |  | 15.5%

Row | Structure (SMILES) | Potency | activation
21 | Cc1c(C(N)=O)cc([N+](=O)[O-])cc1[N+](=O)[O-] | inactive | 
22 | Cc1ccc(C)c(C)c1 | inactive | 
23 | CNC[C@H](O)[C@@H](O)[C@H](O)[C@H](O)CO | inactive | 
24 | O=C(O)Cc1cccc2ccccc12 | inactive | 
25 | COC(=O)CC(=O)OC | inactive | 
26 | Oc1ccc2ccccc2c1N=Nc1ccccc1 | inactive | 
27 | Cc1c(OCC(F)(F)F)ccnc1CS(=O)c1nc2ccccc2[nH]1 (stereo not given) |  | -4.58% [at 30.3 µM]
28 | COCCc1ccc(OCC(O)CNC(C)C)cc1 (stereo not given) | inactive | 
29 | CN(C)C | inactive | 
30 | CCNC(=S)NCC | inactive | 
31 | O=C(O)CC(C(=O)O)C(CC(=O)O)C(=O)O (stereo not given) | inactive | 
32 | Cc1ncc([N+](=O)[O-])n1CCO | inactive | 
33 | CC(C)=CCC/C(C)=C/C=O | inactive | 
34 | CC1=C(/C=C/C(C)=C/C=C/C(C)=C/C(=O)Nc2ccc(O)cc2)C(C)(C)CCC1 |  | -7.01% [at 30.3 µM]
35 | C[Si](O[Si](C)(C)C)O[Si](C)(C)C | inactive | 
36 | C=CC(=O)OCCCCCCCC(C)C | inactive | 
37 | Nc1ncnc2nc[nH]c12 | inactive | 
38 | O=C(CC(C(=O)OC1CCCCC1)S(=O)(=O)O)OC1CCCCC1 (stereo not given) | inactive | 
39 | COC(=O)CCC(=O)OC | inactive | 
40 | CCCCOC(=O)CC(CC(=O)OCCCC)(OC(C)=O)C(=O)OCCCC | inactive | 
